RE007 growth inh – qHTS Assay for Inhibitors of the HIV-1 protein Vpr; Potency, µM (top dose mostly 92.2 µM), inactives show at the highest dose activity change, negative = less growth, most hits filed as inhibitors; 360,000 tested, 0.21% active; S. pombe RE007 Vpr strain, BacTiter-Glo ATP luminescence, 24 h; active = well fitted falling curve with a large enough effect; inconclusive = small, poorly fitted or top-dose-only effect; inactive = no such curve, though single readings can be large or run the other way; note: potency is the fitted concentration of half-maximal effect; % is set by controls: 0 for no effect and ±100 for the full control effect; nearly all actives have a fitted effect of over 50% in size
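Fission yeast strain RE007, carrying one chromosomally integrated HIV-1 vpr copy, was seeded at OD 0.01 in PMG+AL medium with 23 nL pinned compound. After 24 h at 30 °C and 99% humidity, viability was read by BacTiter-Glo luminescence.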
FBPA Giardia inh – qHTS Assay for Inhibitors of Fructose-1,6-bisphosphate Aldolase from Giardia Lamblia | A8B2U2 | purified Giardia FBPA | Potency, µM (highest dose often 59.6 µM), for the others: at the top dose activity, negative = inhibition, usual class: inhibitors | 290,000 tested, 0.71% active | AID 2451, 2010; note: potency is the fitted concentration of half-maximal effect; % is set by controls: 0 for no effect and ±100 for the full control effect; nearly all actives have a fitted effect of over 55% in size
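40 nM FBPA preincubated 10 min at RT with compound (up to 57.5 uM final), then substrate plus GAPDH/TPI/NAD/arsenate coupling and diaphorase/resazurin added. Fluorescence read after 20 min at RT, 525/598 nm.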
CHX counter – Cycloheximide Counterscreen for Small Molecule Inhibitors of Shiga Toxin; cell reporter, cycloheximide protein synthesis inhibition counterscreen; AID 2314, 2010; 300,000 tested, 12% active; max response, %; in the data active = max response mostly above about 13%, no sharp cut-off; inactive = mostly below about 14%; note: read at 38.3 µM for the half of the compounds with a filed dose; 0% is about no effect
Shiga inhibitor – A qHTS for Small Molecule Inhibitors of Shiga Toxin. inhibition, % at 38.7 µM. Vero cells, Shiga toxin protein synthesis inhibition reporter. 290,000 tested, 9.2% active; in the data active = inhibition mostly above about 28%, no sharp cut-off; inactive = mostly below about 43%; note: 0% is about no effect
TbPYK inhibitor – qHTS of Trypanosoma Brucei Inhibitors; pyruvate kinase (Trypanosoma brucei), Q57TT1; TbPYK enzyme, Kinase-Glo Plus ATP luminescence, 45 min; Potency, µM (series often up to 76.8 µM), for inactives: at the highest dose activity, negative = inhibition, hits mostly inhibitors; 410,000 tested, 0.12% active; AID 624173, 2012; note: potency is the fitted concentration of half-maximal effect; % is set by controls: 0 for no effect and ±100 for the full control effect; nearly all actives have a fitted effect of over 50% in size
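Quantitative HTS: titrated library compounds versus trypanosomal pyruvate kinase in TEA buffer (pH 7.2) containing KCl, MgCl2, BSA and Tween-20. Reactions were initiated with ADP, 130 uM final. Kinase-Glo Plus luminescence was read after 45 min at RT.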
LmPK inh – qHTS Assay for Inhibitors of Leishmania Mexicana Pyruvate Kinase (LmPK); Potency, µM (doses to about 57.5 µM), for the others: at the highest dose activity change, negative = inhibition, most hits filed as inhibitors; 290,000 tested, 0.37% active; Q27686; purified LmPK, Kinase-Glo ATP luminescence, 1 h; AID 1721, 2009; note: potency is the fitted concentration of half-maximal effect; % is set by controls: 0 for no effect and ±100 for the full control effect
Target sequence (Q27686 whole entry, looked up): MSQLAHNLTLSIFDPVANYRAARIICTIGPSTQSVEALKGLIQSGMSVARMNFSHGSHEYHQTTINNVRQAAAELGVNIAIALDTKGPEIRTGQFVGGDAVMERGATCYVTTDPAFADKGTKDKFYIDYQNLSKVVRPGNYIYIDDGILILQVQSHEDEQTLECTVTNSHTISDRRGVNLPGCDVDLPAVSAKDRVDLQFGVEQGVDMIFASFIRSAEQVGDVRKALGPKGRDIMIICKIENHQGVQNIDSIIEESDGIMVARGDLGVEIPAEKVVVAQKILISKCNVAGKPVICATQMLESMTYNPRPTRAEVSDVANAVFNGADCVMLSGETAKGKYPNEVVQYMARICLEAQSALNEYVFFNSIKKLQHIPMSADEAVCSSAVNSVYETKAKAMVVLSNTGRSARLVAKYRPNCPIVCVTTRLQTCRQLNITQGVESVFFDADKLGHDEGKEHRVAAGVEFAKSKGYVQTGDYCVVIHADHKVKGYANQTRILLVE
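In 50 mM imidazole pH 7.2 with 7 mM MgCl2, LmPK (0.1 nM) turned over PEP (0.5 mM) and ADP (0.1 mM) for 1 h at room temperature. Luciferase read-out of ATP.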
An asterisk follows results filed as active; ? = inconclusive; / = not tested or not shown. Shown is part of a subset that was picked to be rich in hits. Unless noted, calls come from the whole dose curve; as a rule, active = well fitted curve in the direction sought with a large enough effect; inconclusive = small, poorly fitted or top-dose-only effect, or another doubt; inactive = no such curve, though single readings can be large; an effect the other way counts as inactive or inconclusive.

SMILES	RE007 growth inh	FBPA Giardia inh	CHX counter	Shiga inhibitor	TbPYK inhibitor	LmPK inh
CN1/C(=C\C=O)C(C)(C)c2ccccc21	4.1%	-3.7%	-2.3	-2.2	-1.8%	5.2%
Cc1ccccc1CS(=O)(=O)c1ncc(Cl)c(C(=O)Nc2ccc(F)cc2)n1	-6.3%	/	28.9*	32.2	2.4%	10.7%
CN1/C(=C\C(=O)C[n+]2ccc3ccccc3c2)C(C)(C)c2ccccc21	?	-2.4%	-2.7	-24.7	-0.6%	-3.9%
O=C1CC(/C=C/c2ccncc2)=Nc2ccccc2N1	-8.4%	4.7%	30.5*	32.8	-13.4%	-4.4%
C=CCNC(=O)Cn1c(=O)c2c(ncn2CCC(C)C)n(Cc2ccccc2)c1=O	-2.6%	3.1%	-7.3	25.0	4.6%	-0.5%
O=[N+]([O-])c1ccc(C(O)CSC(=S)N2CCCCC2)cc1 (stereo unspecified)	4.5%	2.3%	46.1*	83.2*	0.0%	4.1%
O=C(NCc1ccco1)C(c1ccco1)N(Cc1cccs1)C(=O)Cn1nnc2ccccc21 (stereo unspecified)	5.3%	-5.2%	19.1*	51.5*	-12.1%	6.3%
COc1cccc(NC(=S)N2CCN(S(C)(=O)=O)CC2)c1	3.6%	/	-1.1	-16.4	0.0%	-0.4%
C/C(=N\Nc1nc2ccccc2[nH]1)c1ccc2c(c1)OCCO2	7.9%	-6.7%	35.7*	52.7*	1.2%	3.8%
CC(=O)Nc1nonc1-c1nnc(SCC(=O)Nc2cc(Cl)ccc2C)n1C	/	/	/	/	-1.6%	/
COc1ccccc1CNC(=O)c1ccc(-c2nc(CS(=O)c3ccc(C)cc3)c(C)o2)cc1 (stereo unspecified)	/	/	/	/	-11.1%	/
O=C(N/N=C/c1ccsc1)c1ccccn1	1.9%	-23.3%	27.6*	70.1*	-8.4%	-21.6%
O=C(Cc1ccc(Cl)cc1)Nc1ccc2oc(-c3ccccc3F)nc2c1	/	/	/	/	1.1%	/
C/C(=N\NC(=O)c1cc2ccccc2cc1O)c1ccc2c(c1)OCO2	-10.6%	-16.4%	17.7	56.7	-0.9%	-2.6%
Cc1ccc(C(=O)NC(=S)N(C)C2CCCCC2)cc1	5.5%	/	50.5*	125.6*	-17.1%	-2.1%
Cc1cc(C)nc(SCc2ccc(Cl)cc2)n1	0.9%	-6.1%	-3.4	6.6	-2.6%	-4.0%
Cc1ccc(C2C(C(=O)c3cccs3)=C(O)C(=O)N2CCN2CCOCC2)o1 (stereo unspecified)	2.1%	?	23.7*	49.9*	0.1%	-5.0%
O=C(Nc1ccccc1)c1cccc(C(F)(F)F)c1	-0.7%	0.5%	11.3*	33.3*	26.3%	-4.5%
CN1/C(=C\C=C\C2=[N+](C)c3ccc4ccccc4c3C2(C)C)C(C)(C)c2ccccc21	/	/	-8.9	-62.2	/	14.1µM*
O=c1c2ccccc2sn1-c1ccc(F)cc1	5.62µM*	/	/	/	8.91µM*	/
COc1cccc(-c2cc(=O)c3cc(NC(C)=O)ccc3[nH]2)c1	7.5%	-8.2%	16.8	-3.5	-1.9%	-2.1%
O=C(Nc1ccc2oc(-c3ccccc3)nc2c1)c1ccc2ccccc2c1	/	/	/	/	0.8%	/
Cc1ccccc1N(C(=O)c1ccccn1)C(C(=O)NCc1ccccc1)c1ccncc1 (stereo unspecified)	47.9%	9.7%	1.0	-6.5	-3.6%	3.3%
Cc1ccccc1NC(=O)c1nc(S(C)(=O)=O)ncc1Cl	-1.6%	7.5%	42.2*	47.6*	-1.3%	-4.7%
CN(C)c1ccc(N=C/C=C2\N(C)c3ccccc3C2(C)C)cc1	?	-11.2%	68.2*	167.2*	-10.9%	-15.1%
SMILES	RE007 growth inh	FBPA Giardia inh	CHX counter	Shiga inhibitor	TbPYK inhibitor	LmPK inh
O=C1c2ccccc2C(Cc2ccnc(F)c2)(Cc2ccnc(F)c2)c2ccccc21	/	4.3%	/	/	/	/
CCc1ccc(NC(=O)c2noc3c2CCC3)cc1	?	-12.0%	24.7*	27.6	-0.6%	14.1µM*
O=[N+]([O-])c1cc2c(cc1C=Nc1ccccc1)OCO2	-15.4%	/	-2.8	-5.8	-0.3%	-0.6%
COC(=O)c1cccc(-n2sc3ccccc3c2=O)c1	?	/	/	/	6.31µM*	/
Cc1ccc(NC(=O)c2noc3c2CCCCC3)cc1	-1.4%	7.6%	67.0*	82.9*	10.5%	-6.7%
CCN(CC)CCN1C(=O)C(O)=C(C(=O)c2cccs2)C1c1ccccn1 (stereo unspecified)	-8.5%	?	20.0*	20.5	-6.0%	0.6%
Cc1ccc(NC(=O)Nc2ccc3c(c2)CCC3)cc1C	5.7%	/	17.7	29.1	-5.5%	-1.9%
COC(=O)/C(C#N)=C1/C=Cc2ccccc2N1	3.1%	3.5%	34.3*	68.0*	-6.2%	0.5%
CN1CCN(S(=O)(=O)c2cccs2)CC1	-11.0%	-1.8%	-2.6	-5.4	-5.0%	6.0%
Cc1ccc(CNc2ncnc3c2c(-c2ccccc2)cn3-c2ccccc2)cc1	/	/	/	/	1.7%	/
O=S(=O)(NCCc1csc2nc(-c3ccc(Cl)cc3)nn12)c1ccc(Oc2ccccc2)cc1	/	/	/	/	-7.0%	/
COc1ccc(-c2n[nH]c(=S)n2Cc2ccco2)cc1	4.8%	3.0%	0.7	-5.0	?	?
Cc1cccc(CS(=O)(=O)c2ncc(Cl)c(C(=O)Nc3c(C)cccc3C)n2)c1	-16.4%	/	22.0*	19.7	-11.7%	-8.2%
COc1ccc(S(=O)(=O)N2CCC[C@H]2C(=O)N2CCC[C@H]2C(=O)N[C@@H](C)c2ccccc2)cc1C	7.1%	/	/	/	2.2%	/
CC(=O)Nc1ccc(-c2nc3cc(Cl)ccc3o2)cc1	-16.6%	-1.7%	52.4*	109.3*	1.0%	-1.7%
COc1ccc2c(c1)c1c(c(=O)n(Cc3ccccc3)c(=O)n1Cc1ccccc1Cl)n2C	/	/	/	/	7.0%	/
Cc1ccc(C2C(C(=O)c3cc4ccccc4o3)=C(O)C(=O)N2CCN2CCOCC2)o1 (stereo unspecified)	-21.3%	0.0%	24.3*	53.6*	-6.7%	3.4%
N#Cc1ccc(CSc2nc(N)cc(N)n2)cc1	3.6%	-9.9%	7.9*	12.9	-21.3%	-2.4%
Cn1c(SCc2ccc(F)cc2)nnc1-c1cccs1	5.2%	9.9%	46.3*	62.3	6.2%	-7.2%
COC(=O)c1ccc(C(NC(=O)c2ccco2)[C@]2(C)C[C@H]2C2CCCCC2)cc1 (stereo partly specified)	/	-2.8%	/	/	/	/
CC1COC2=C1C(=O)C(=O)c1c2ccc2c1CCCC2(C)C (stereo unspecified)	/	1.58µM*	35.5	52.6*	/	/
COc1cccc(CNC(C)(C)CO)c1OCc1ccc(Cl)cc1	-12.2%	-0.7%	-2.7	-10.4	-5.4%	6.0%
C=CCN1C(=O)/C(=C\c2ccc(N3CCOCC3)o2)C(=O)NC1=S	/	-16.4%	3.8	-5.7	?	0.4%
Cc1cccc(-n2cc(-c3ccccc3)[nH]c2=S)c1	19.9%	21.5%	17.2	23.4	?	-13.0%
COc1cc(N2CCC(N3CCN(C)CC3)CC2)ccc1Nc1ncc(Cl)c(Nc2ccccc2S(=O)(=O)C(C)C)n1	/	/	/	/	-24.0%	/
S=c1[nH]nc(-c2ccccc2)n1C1C=CCCC1 (stereo unspecified)	4.8%	-7.9%	-2.6	19.4	8.91µM*	2.51µM*
